From PubChem BioAssay AID493131 (Broad Institute, 2011)
About 3,300 (0.97%) of roughly 340,000 compounds were called active.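 Rule for the calls: active = mean activation above about 17%, with every replicate also reaching it (limit read from the data, passing the limit was not always enough); inconclusive = only one of the two conditions met; inactive = the rest.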 Many of the other results were omitted from the sample, so actives are more common in it than they were.

These compounds were tested against Protein FosB (Mus musculus) (UniProt P13346) (assay: activators of delta FosB homodimer, primary screen, biochemical, fluorescence polarization, TAMRA-CDK5 oligo, single point (AID 493131;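 note: fluorescence polarization rise as delta FosB binds a TAMRA Cdk5 AP-1 oligo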)). Settings: purified delta FosB, at 25 µM, hits give high values.
Protein FosB (Mus musculus), sequence (P13346 whole entry, looked up): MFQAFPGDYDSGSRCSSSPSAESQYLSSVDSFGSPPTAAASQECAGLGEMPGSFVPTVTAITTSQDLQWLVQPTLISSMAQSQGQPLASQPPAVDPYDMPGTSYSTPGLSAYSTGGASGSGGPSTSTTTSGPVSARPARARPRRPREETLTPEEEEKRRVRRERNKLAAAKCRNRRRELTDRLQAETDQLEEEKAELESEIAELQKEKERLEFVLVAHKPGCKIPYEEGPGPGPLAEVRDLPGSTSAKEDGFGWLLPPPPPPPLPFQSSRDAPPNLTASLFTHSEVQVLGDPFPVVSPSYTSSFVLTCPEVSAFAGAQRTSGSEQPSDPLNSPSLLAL

Row | SMILES | activation
1 | CC1([N+](=O)[O-])COP(=O)(Nc2ccc(F)cc2)OC1 (stereo not given) | 2.39% (inactive)
2 | OC(Cn1c2ccccc2c2ccccc21)C[n+]1ccccc1 (stereo not given) | 20.4% (active)
3 | O=C(c1ccccc1)C(O)(CN1CCCCC1)c1ccccc1 (stereo not given) | -1.99% (inactive)
4 | COC(=O)C1=C(c2cccc(OCc3ccccc3)c2)C[C@@H]2CC[C@H]1N2C(=O)NNCc1ccccc1 | -6.41% (inactive)
5 | C=CCN1C(=O)C2(C(C(=O)OCC)=C(N)Oc3c2c(=O)oc2ccccc32)c2ccccc21 (stereo not given) | -8.76% (inactive)
6 | C[C@@]1([C@@H](NP(=O)(c2ccccc2)c2ccccc2)c2ccccc2)C[C@H]1CCO | 0.415% (inactive)
7 | O=c1[nH]c(CN2CC=C(c3ccccc3)CC2)nc2scc(-c3cccs3)c12 | 35.5% (active)
8 | CCN1CCN(c2nc3c(c(=O)[nH]2)CCC3)CC1 | -2.7% (inactive)
9 | Cc1ccc(CN2CCCC(C(=O)c3ccc4c(c3)OCO4)C2)cc1C (stereo not given) | -3% (inactive)
10 | N#Cc1ccc(Cn2cc(C(=O)c3ccco3)c3ccccc32)cc1 | -7.9% (inactive)
